For ten molecules, activity score (negative = inhibition of binding) results are on record in PubChem BioAssay AID1832 (Broad Institute, 2009).

Structures are written as SMILES. The whole screen tested about 300,000 compounds, of which about 1,100 (0.37%) were called active. The sample as a whole holds a higher share of actives than the screen did. Values without a mark were called inactive.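 How the source made its calls: active means inhibition past about -25% in most replicates, and total fluorescence under double the plate's negative control median (limit read from the data); inconclusive means replicates evenly split on the limit, or fluorescence at least double controls; inactive means too little inhibition in most replicates.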

In this assay the target is Zinc finger protein mex-5 (Caenorhabditis elegans) (UniProt Q9XUB2). Nature of the assay: MEX-5 zinc finger RNA-binding disruptors – biochemical, C. elegans, fluorescence polarization, MLPCN library, primary screen (AID 1832).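 Further: 0% = DMSO and -100% = 5 µM competing unlabeled TCR2 RNA.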 The conditions noted are these: MEX-5/FITC-TCR2 RNA binding, at 10 µM, stronger effect = lower value. On the technique in general: Fluorescence polarisation rises when a labelled molecule tumbles more slowly, as on binding a larger partner.
Chain of Zinc finger protein mex-5 (Caenorhabditis elegans) (Q9XUB2 whole entry, looked up): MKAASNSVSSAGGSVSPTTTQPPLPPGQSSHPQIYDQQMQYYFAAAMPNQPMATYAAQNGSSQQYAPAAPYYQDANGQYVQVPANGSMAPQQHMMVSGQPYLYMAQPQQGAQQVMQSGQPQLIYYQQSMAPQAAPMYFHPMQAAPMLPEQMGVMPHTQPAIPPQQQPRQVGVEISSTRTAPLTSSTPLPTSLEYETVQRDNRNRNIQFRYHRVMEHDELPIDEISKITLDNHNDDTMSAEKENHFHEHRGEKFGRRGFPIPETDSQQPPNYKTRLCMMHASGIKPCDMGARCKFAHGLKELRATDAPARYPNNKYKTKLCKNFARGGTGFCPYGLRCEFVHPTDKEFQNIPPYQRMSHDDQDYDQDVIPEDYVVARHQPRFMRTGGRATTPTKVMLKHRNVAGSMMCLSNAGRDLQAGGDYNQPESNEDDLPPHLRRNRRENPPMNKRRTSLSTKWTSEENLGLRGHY
Take `CN(C)CC1CCCCC1OC(=O)c1ccc(Cl)c(Cl)c1` (stereo not given): the activity score (negative = inhibition of binding) was -0.533%. The figure for `COc1ccc(N2C(=O)/C(=C/c3ccco3)C(=O)NC2=S)cc1` is -95.1% (active); for `COc1ccc2[nH]c3c(c2c1)CCN[C@H]3C` it is 2.22%. As for `COc1ccc(CN2C(=O)NC(=O)/C(=C\c3ccc(OC)c(OC)c3OC)C2=O)cc1`, the activity score (negative = inhibition of binding) was 7.01%. As to `O=C1NC(=O)N(c2ccc(F)cc2)C(=O)/C1=C/c1ccc2c(c1)CCCN2Cc1ccccc1`, the activity score (negative = inhibition of binding) is -7.18%. The figure for `Cc1cc(/C=C2/C(=O)NC(=O)N(Cc3ccco3)C2=O)c(C)n1-c1ccc(C(=O)O)cc1` is -4.55%. On to `O=C1NC(=O)N(c2ccccc2)C(=O)/C1=C/c1ccc([N+](=O)[O-])s1`, for which the activity score (negative = inhibition of binding) was -35.6% (active). The figure for `COc1cccc(-c2nc3ccc(N4CCN(C)CC4)cc3[nH]2)c1` is 2.54%; for `Cc1cccc(N2C(=O)NC(=O)/C(=C\c3cnn(-c4ccccc4)c3)C2=O)c1` it is 1.06%. Consider `O=Cc1cn(Cc2ccc(F)cc2Cl)c2ccccc12`, for which the activity score (negative = inhibition of binding) is -1.5%.
